This is one part of a sample in which hits are shown more often than they occur.
Methyltransferases – Primary Screen for Target Class Profiling of Small Molecule Inhibitors of Methyltransferases | purified enzyme, MTase-Glo SAH luminescence; hits give low values | calls only at 40 µM | 3.9% of 25,000 active; call rule not given here
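Each enzyme was assayed with SAM and its substrate. SAH formation detected by MTase-Glo luminescence; single-point 40 uM screen[…].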
Calls only.

How did CC/C(=C(\c1ccccc1)c1ccc(OCCN(C)C)cc1)c1ccccc1 do in these assays?
Methyltransferases: inactive

What do the screens show for `CCCn1c(=O)c2ccc(Cl)cc2n2c(=O)n(CC(=O)NCc3ccccc3)nc12`?
Methyltransferases: inactive

How did O[C@H]1CC[C@@H](Cc2cc(CN3CCN(c4ccccc4)CC3)on2)O[C@@H]1CNCc1ccccc1 do in these assays?
Methyltransferases: inactive

How did CC1=C(C(=O)OCc2ccccc2)C(c2ccc(-c3ccccc3)cc2)NC(=O)N1CCCCCC(=O)O (stereo not drawn) do in these assays?
Methyltransferases: active

What do the screens show for `Cc1ccccc1N1Cc2c(NC3CCCCCC3)ncnc2N(C)CC1=O`?
Methyltransferases: inactive

What do the screens show for `C[C@]12C[C@@H](O)[C@@H]3C[C@@]1(O[C@@H]1O[C@H](CO)[C@@H](O)[C@H](O)[C@H]1O)[C@]3(COC(=O)c1ccccc1)C(=O)O2`?
Methyltransferases: active

How did CCc1cccc(CC)c1NC(=O)c1nn(C)c2c1CCc1cnc(Nc3ccc(C(=O)NC4CCN(C)CC4)cc3OC(F)(F)F)nc1-2 do in these assays?
Methyltransferases: inactive

How did Cc1cc(C(C)Nc2ccccc2)c2nc(N3CCOCC3)cc(=O)n2c1 (stereo not drawn) do in these assays?
Methyltransferases: inactive

How did C=C1C(=O)O[C@@H]2[C@H]1CCC(C)=C1CCC(=O)O[C@]12C do in these assays?
Methyltransferases: inactive

How did CCC(CC)C(c1ccc(Nc2nc3ccccc3s2)cc1)n1cncn1 (stereo not drawn) do in these assays?
Methyltransferases: active

Results for c1cc(OCCCN2CCCCC2)ccc1CN1CCCCC1 ?
Methyltransferases: active

How did COc1cccc(N2CCN(C(=O)CCC[C@@H]3[C@H]4CCCN5CCC[C@@H](CN3C)[C@@H]45)CC2)c1 do in these assays?
Methyltransferases: inactive

How did CCOC(=O)c1cc2n(n1)CC(C)(C(=O)NC1CCCCCC1)N(c1ccc(Cl)cc1)C2=O (stereo not drawn) do in these assays?
Methyltransferases: inactive

How did COc1ccc2cc3n(c2c1)CC(C)(C(=O)NC1CCCCC1)N(C1CCCC(C)C1C)C3=O (stereo not drawn) do in these assays?
Methyltransferases: inactive

What do the screens show for `CC1CCC2(C)C(CC(O)C(O)C23CO3)C1(C)CCC1=CC(=O)OC1O` (stereo not drawn)?
Methyltransferases: inactive

What do the screens show for `CC(C)(O)C1CCC2(C)C3C(O)C4C(C13)C42CO` (stereo not drawn)?
Methyltransferases: inactive

How did CN1[C@@H]2CC[C@H]1CC(NC(=O)n1c(=O)[nH]c3ccccc31)C2 (stereo partly drawn) do in these assays?
Methyltransferases: inactive

Results for O=C1CC2(CCN(Cc3ccc(C(F)(F)F)cc3)CC2)Oc2ccccc21 ?
Methyltransferases: inactive

What do the screens show for `COc1cccc(OCCCN)c1-c1cc(Nc2cnc(C#N)cn2)n[nH]1`?
Methyltransferases: inactive

What do the screens show for `CC1=CC(=O)C(=C(C)C)CC2C(C)(O)CCC12O` (stereo not drawn)?
Methyltransferases: active

How did O=C(Nc1ccccc1Cl)c1cnc2ccc(C3CCNCC3)cn12 do in these assays?
Methyltransferases: inactive

What do the screens show for `CN(C)CCCn1cc(C2=C(c3c[nH]c4ccccc34)C(=O)NC2=O)c2ccccc21`?
Methyltransferases: active

Results for O=C(O)/C=C/c1ccc(O)c(O[C@@H]2O[C@H](CO)[C@@H](O)[C@H](O)[C@H]2O)c1 ?
Methyltransferases: inactive

How did COc1ccccc1CNC(=O)C1(C)Cn2c(cc3ccccc32)C(=O)N1CCc1cccs1 (stereo not drawn) do in these assays?
Methyltransferases: inactive

How did COc1cccc([S+](=O)([O-])N2CCC23Cc2ccccc2NC3=O)c1 (stereo not drawn) do in these assays?
Methyltransferases: inactive

Results for CN1CCC2(C1)CN(Cc1ccccc1)c1ccc(C(=O)N3CCOCC3)cc12 (stereo not drawn) ?
Methyltransferases: inactive

How did O=C(Cn1ncc2ccccc2c1=O)N1CCCCC1CCn1cccn1 (stereo not drawn) do in these assays?
Methyltransferases: inactive

How did CCOc1ccccc1C(=O)N1CCC(c2n[nH]c(=O)n2Cc2ccc(OC)cc2)CC1 do in these assays?
Methyltransferases: inactive

What do the screens show for `Cc1cc(C)cc(Nc2nc(C)cc(=O)n2CC(=O)Nc2cccc(C(F)(F)F)c2)c1`?
Methyltransferases: inactive

What do the screens show for `Cc1ccc(C)c(Cn2nc3n(Cc4ccccc4)c(=O)c4ccc(C(=O)NC(C)C)cc4n3c2=O)c1`?
Methyltransferases: inactive

How did Cc1noc(C)c1C(=O)N1CCC2(CC1)CN(C(=O)Cc1cccc(Cl)c1)CCO2 do in these assays?
Methyltransferases: inactive

What do the screens show for `COc1ccc(-c2ccc3c(N4CCOCC4)nc(N4CC(C)OC(C)C4)nc3n2)cc1CO` (stereo not drawn)?
Methyltransferases: inactive

What do the screens show for `Cc1cc(F)ccc1NC(=O)c1cc2n(n1)CC(C)(C(=O)NC1CCCCCC1)N(C)C2=O` (stereo not drawn)?
Methyltransferases: inactive

How did CC(C)Cn1c(=O)c2ccc(C(=O)NC3CCCC3)cc2n2c(SCC(=O)NC(C)(C)C)nnc12 do in these assays?
Methyltransferases: inactive

How did O=c1c2ccccc2n2c(SCc3ccc(F)cc3)nnc2n1Cc1ccc(F)cc1 do in these assays?
Methyltransferases: inactive

Results for CCOc1ccc(CCNC(=O)CCc2nnc3n(CCC(C)C)c(=O)c4ccccc4n23)cc1 ?
Methyltransferases: inactive

How did C=C1C(=O)O[C@@H]2CC(C)=C([C@@H](C)CCCO)[C@@H](OC(=O)C(C)C)[C@H]12 do in these assays?
Methyltransferases: active

What do the screens show for `COc1ccc(C(=O)N2CCN(c3cc(-c4cccs4)[nH]n3)CC2)cc1OC`?
Methyltransferases: inactive

How did COc1ccc(C(C)NC(=O)c2cc3n(n2)CC(c2ccc(Cl)cc2)OC3)cc1OC (stereo not drawn) do in these assays?
Methyltransferases: inactive

What do the screens show for `CCc1cc2c(cc3n2CC(C)(C(=O)NC2CCC(C)CC2)N(CC(C)c2ccccc2)C3=O)s1` (stereo not drawn)?
Methyltransferases: inactive

How did Cc1noc(C)c1-c1cc2cc(C(C)C)oc2c(-c2ccc(CO)cc2)n1 do in these assays?
Methyltransferases: inactive

What do the screens show for `CC(C)OCCCN1C(=O)c2cc3occc3n2CC1(C)C(=O)NC1CCCCCCC1` (stereo not drawn)?
Methyltransferases: inactive

Source: PubChem
